Reference: PubChem BioAssay AID1626 (SRMLSC, 2009)
Screen size: about 220,000 compounds; about 2,000 (0.91%) were called active. Not shown: some 2% with an inconclusive outcome. The list is a sample of the results. Results with a measured potency or affinity are listed apart. Unmarked numbers belong to inactive results. No stated cut-off is given here; in the data, inconclusive means inhibition above about 80% without an active follow-up result; inactive means below that; test concentration not stated here.

Experiment: M. tuberculosis H37Rv growth inhibitors, H37Rv strain (AID 1626);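 further: bacteria incubated seven days before Alamar blue readout; 0% = bacteria only wells and 100% = bacteria with antibiotic wells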
Conditions: hits give high values, concentration not given here
In the case of `CCOC(=O)c1ccc(-c2ccc(/C=N/NC(=O)CN(c3ccccc3Cl)S(C)(=O)=O)o2)cc1`, the inhibition is reported as 6.39%.
Compound `NNC(=O)c1cnn(-c2ccccc2)c1-n1cccc1` has an inhibition of -3.69%.
`Cc1ccc(NC(=O)C(=O)NCc2ccc(/C=C(/C#N)C(=O)NCc3cccnc3)o2)cc1C` showed an inhibition of 0.05%.
With `CCOC(=O)N1CCN(C(=O)CSCC(=O)N=c2sc3ccccc3n2C)CC1` the inhibition was -1.11%.
In the case of `CCOC(=O)c1ccc(NC(=O)Nc2ccc(Cl)cn2)cc1`, the inhibition is reported as -5.47%.
Work on `CCOC(=O)c1ccc(NCc2nc3ccccc3n2C)cc1` yielded an inhibition of 51.7%.
`CCOC(=O)c1ccc(NC(=O)COC)cc1` showed an inhibition of 79.3%.
For `CC1CCC/C(=C\Nc2ccc(C(=O)O)cc2)C1=O` (configuration not stated), the inhibition was -6.3%.
In the case of `CCCOC(=O)c1ccc(NC(=O)CC(C)(C)C)cc1`, the inhibition is reported as -1.14%.
Work on `CCOC(=O)c1ccc(NC(=O)c2cc(F)c(F)cc2Cl)cc1` yielded an inhibition of 2.44%.
Work on `CC1CCC/C(=C\Nc2ccc(O)cc2)C1=O` (configuration not stated) yielded an inhibition of -13%.
`CCOC(=O)Cc1nc2ccccc2[nH]1` gave an inhibition of -10.4%.
For `Cc1ccc(Nc2nc(C(=O)N3CCC(C(=O)N4CCN(C)CC4)CC3)cs2)cc1`, the inhibition was -9.19%.
For `O=C(NCC1CCCO1)c1sc2cc(Cl)ccc2c1Cl` (configuration not stated), the inhibition was 10.4%.
`CCN1CCN(C(=O)c2nn(-c3ccc(C)cc3)c(=O)c3c2c2ccccc2n3C)CC1` gave an inhibition of 1.02%.
For `CC(=O)c1c(C)[nH]c(C(=O)CSc2nnc(-c3ccccc3)n2Cc2ccc3c(c2)OCO3)c1C`, the inhibition was 0.21%.
Work on `CN1CCC(N2CCN(c3cccc(C(F)(F)F)c3)CC2)CC1` yielded an inhibition of -9.94%.
For `S=c1[nH]nc(Cc2ccccc2)n1-c1ccc(Cl)cc1`, the inhibition was -10.8%.
For `NNc1nc2ccc(Cl)cc2s1`, the inhibition was 52.6%.
With `Cn1c(=O)c2c(nc(N/N=C/c3cccs3)n2Cc2ccccc2)n(C)c1=O` the inhibition was 3.67%.
With `CCOC(=O)c1ccc(NC(=O)CNC(=O)C2CCCCC2)cc1` the inhibition was -1.48%.
In the case of `O=c1[nH]c(Nc2ccc(F)cc2)cc2ccccc12`, the inhibition is reported as 3.27%.
Work on `CCOC(=O)c1ccc(NC(=O)COc2ccccc2CNCCO)cc1` yielded an inhibition of 91.9%.
In the case of `O=c1[nH]c(Nc2ccccc2)cc2ccccc12`, the inhibition is reported as -8.22%.
`CCCOC(=O)c1ccc(NC(=O)C(CC)CC)cc1` showed an inhibition of 0.89%.
Compound `CCOC(=O)c1ccc(NC(=O)C2CCN(S(=O)(=O)CC)CC2)cc1` has an inhibition of 51.8%.
Compound `CCOC(=O)c1ccc(NC(=O)CCC(=O)OC)cc1` has an inhibition of 72.2%.
In the case of `CCOC(=O)c1ccc(NC(=O)COc2ccccc2CNC2CCCC2)cc1`, the inhibition is reported as 11.1%.
Compound `COc1ccccc1NC(=O)CCC(=O)N/N=C(/C)c1ccc(C)cc1` has an inhibition of 0.52%.
`O=C(N/N=C/c1ccccn1)C(=O)N1CCCCCC1` showed an inhibition of -1.83%.
With `O=C(CSc1ncccn1)N1CCCc2ccccc21` the inhibition was -8.67%.
With `CCCCN(C(=O)c1c(C)[nH]c(C(=O)OCC)c1C)c1ccccc1` the inhibition was -3.19%.
`COc1ccc(-n2c(=O)c3ccccc3n(CC(=O)c3ccccc3)c2=O)cc1OC` showed an inhibition of -3.99%.
Compound `C/C(=N\NC(=O)C1CC1(C)c1ccccc1)c1ccco1` (configuration not stated) has an inhibition of 5.62%.
In the case of `Cn1ncc(C#N)c1NC(=O)c1nn2cccnc2c1Cl`, the inhibition is reported as 6.92%.
Work on `Cc1ccc(C(=O)OCC(=O)NCC(F)(F)F)cc1C` yielded an inhibition of 9.6%.
For `O=C(CC1C(=O)NCCN1CC1CCCCC1)NCCc1ccc(F)cc1` (configuration not stated), the inhibition was -4.2%.
Work on `CCOC(=O)Cc1ccc(NC(=O)c2ccccc2Br)cc1` yielded an inhibition of 7.37%.
In the case of `CCOC(=O)c1ccc(NC(=O)CN2C(=O)CCC2=O)cc1`, the inhibition is reported as -7.66%.
`CCOC(=O)c1ccc(NC(=O)CN2C(=O)CNC2=O)cc1` showed an inhibition of -6.17%.
`COC(=O)Cc1ccc(NC(=O)c2ccc(C(C)(C)C)cc2)cc1` showed an inhibition of 6.95%.
With `Cc1ccc(C)c(NC(=O)Cc2coc3cc4c(cc23)CCC4)c1` the inhibition was 9.72%.
`CCOC(=O)c1ccc(NC(=O)CNC(=O)C23CC4CC(CC(C4)C2)C3)cc1` showed an inhibition of -2.81%.
Work on `CCOC(=O)c1ccc(NS(C)(=O)=O)cc1` yielded an inhibition of -0.25%.
`CC(=O)c1cccc(NC(=O)Cc2coc3cc4c(cc23)CCC4)c1` showed an inhibition of 6.34%.
With `O=S(=O)(Cc1ccccc1)Cc1cnc(Cl)s1` the inhibition was 4.1%.
For `CCCOCCc1nnc(N)s1`, the inhibition was 1.89%.
Compound `Cc1cccc(OCCSc2cc(C)nc(N)n2)c1` has an inhibition of 6.69%.
Work on `COc1ccc(/C=C/C(=O)c2ccncc2)c2ccccc12` yielded an inhibition of 76%.
With `Cc1[nH]c2ccccc2c1/C=C/C(=O)c1ccncc1` the inhibition was 6.67%.
Compound `O=C(/C=C/c1ccc2c(c1)OCO2)Nc1cccnc1` has an inhibition of 8.75%.
For `CCCCN(CCNP(=O)(OCC)OCC)CP(=O)(OCC)OCC`, the inhibition was -3.59%.
`Nc1nc2ccc(O)cc2s1` showed an inhibition of -4.72%.
With `COc1ccc2nc(N)sc2c1` the inhibition was 42%.
In the case of `O=C(O)CSC1=NC(=Nc2cccc(Cl)c2)C2(CCCCC2)N1c1ccccc1`, the inhibition is reported as 5.37%.
In the case of `O=C(NC1CC1)C1=C[C@@H](c2ccccc2)C[C@@H](OCc2ccc(CO)cc2)O1`, the inhibition is reported as -10.6%.
For `COc1ccccc1N1CCN(c2nc3ccccn3c(=O)c2C=O)CC1`, the inhibition was -13.2%.
Compound `N#Cc1nc(-c2cccs2)oc1NCc1ccccc1` has an inhibition of 6.94%.
`C=CCNc1oc(-c2cccs2)nc1C#N` showed an inhibition of -10.7%.
`CCOC(=O)C1(Cc2ccccc2)CCN(Cc2ccc(COC)o2)CC1` showed an inhibition of 8.15%.
`Cc1cccc(NC(=O)CSc2nnc(-c3ccncc3)n2C)c1` gave an inhibition of -2.48%.
Compound `COC(=O)c1ccc(N)c(N=CC2=C(O)CC(C)(C)CC2=O)c1` has an inhibition of 99.2%.
`CCOCCSC1=C(C#N)C(c2cccs2)C(C(C)=O)=C(C)N1` (configuration not stated) gave an inhibition of -2.87%.
With `CCSC1=C(C#N)C(c2cccs2)C(C(=O)OC)=C(C)N1` (configuration not stated) the inhibition was -5.12%.
In the case of `Cc1nc2cc(NC(=O)CCS(=O)(=O)c3ccccc3)ccc2s1`, the inhibition is reported as -0.27%.
In the case of `Cc1ccccc1Oc1ncnc(N)c1[N+](=O)[O-]`, the inhibition is reported as -1.2%.
Compound `Nc1ncnc(Oc2ccccc2F)c1[N+](=O)[O-]` has an inhibition of 7.09%.
`COc1ccc(NC(=O)C(=O)NCCN2CCN(C(=O)c3ccco3)CC2)cc1` gave an inhibition of 4.1%.
With `O=C(COc1ccccc1)Nc1cccc(-c2nc3cc4ccccc4cc3[nH]2)c1` the inhibition was 55.3%.
`O=C(Cc1cccs1)Nc1ccc(-c2nc3ccccc3[nH]2)cc1` gave an inhibition of 1.13%.
`O=C(Nc1cccc([N+](=O)[O-])c1)N1CCN(c2ccccc2)CC1` showed an inhibition of -7.11%.
For `CC(=O)c1ccc(NC(=O)N2CCN(c3ccc(C)cc3)C(C)C2)cc1` (configuration not stated), the inhibition was 0.07%.
For `Cc1ccc(NC(=S)NCc2ccccc2)cc1S(=O)(=O)N1CCCCC1`, the inhibition was -3.09%.
Work on `CCCn1cnc2c(N)c(C)c(C)cc21` yielded an inhibition of -8.86%.
For `Cc1cc2c(ncn2Cc2ccccc2)c(N)c1C`, the inhibition was 1.64%.
In the case of `N#C/C(=N\Nc1c(Cl)cccc1Cl)C(=O)NN`, the inhibition is reported as 0.65%.
In the case of `O=[N+]([O-])c1cc(/C=N\Nc2nc(-c3ccccc3)cs2)ccc1O`, the inhibition is reported as -2.52%.
Work on `O=C(Nc1ccccc1Cl)Oc1ccc(Cl)cc1Cl` yielded an inhibition of -3.15%.
`O=C(Nc1ccccc1Cl)Nc1ccccc1Cl` gave an inhibition of -9.3%.
Work on `Cn1c(NC(=O)C2CC2)cc(=O)n(C)c1=O` yielded an inhibition of 5.07%.
For `CCn1c(/C=C/c2ccccc2)nc2ccccc2c1=O`, the inhibition was 0.15%.
`O=c1oc(/C=C/c2ccccc2)nc2sc3c(c12)CCC3` gave an inhibition of -3.48%.
Compound `COC(=O)c1cc(OC)c(OC)cc1NC(=O)c1cccnc1` has an inhibition of 4.7%.
Compound `CCCOc1c(Cl)cc(C(=O)NC)cc1OC` has an inhibition of 12%.
In the case of `COC(=O)CC1C(=O)NCCN1C(=O)c1sc2ccccc2c1Cl` (configuration not stated), the inhibition is reported as -9.23%.
`O=C(COC(=O)Cc1ccccc1F)Nc1ccc(Cl)cn1` showed an inhibition of -6.09%.
`CCOc1ccc2ncc(S(=O)(=O)c3ccccc3)c(N3CCC4(CC3)OCCO4)c2c1` showed an inhibition of -1.36%.
Compound `COc1ccc(S(=O)(=O)c2cnc3ccc(OC)cc3c2N2CCC3(CC2)OCCO3)cc1` has an inhibition of 9.48%.
Work on `Cc1ccc(N2C(=O)[C@@H]3[C@H](C2=O)C2c4ccccc4C=NN2[C@@H]3C(=O)c2ccc(Cl)cc2)cc1` (some centres not stated) yielded an inhibition of 8.72%.
With `Cc1ccc(-n2cc(-c3ccc([N+](=O)[O-])cc3)[nH]c2=S)c(C)c1` the inhibition was 3.47%.
In the case of `Cc1ccc(C(=O)CSc2ccccn2)cc1`, the inhibition is reported as -3.3%.
`O=C(O)c1ccnc(SCC(=O)c2ccccc2)c1` gave an inhibition of -4.56%.
For `CCC(CC)C(=O)Nc1cc([N+](=O)[O-])ccc1Cl`, the inhibition was 5.59%.
`O=C(CCCC(=O)OCC(Cl)=C(Cl)Cl)Nc1ccccc1F` showed an inhibition of -0.28%.
Compound `COc1ccccc1N(C(=O)CCl)c1cn(C(C)=O)c2ccccc12` has an inhibition of 42.8%.
`COC(=O)c1cn(C(=O)c2ccc(Cl)cc2)c2ccccc12` gave an inhibition of -3.26%.
`O=Cc1[nH]c2ccccc2c1N(C(=O)CCl)c1ccc([N+](=O)[O-])cc1` gave an inhibition of -1.28%.
`CC(=O)n1cc(Nc2ccccc2C(=O)O)c2ccccc21` showed an inhibition of -4.19%.
In the case of `CC(=O)N(c1ccc(Cl)cc1)c1cn(C(C)=O)c2ccccc12`, the inhibition is reported as 11.9%.
For `CC(=O)n1cc(Nc2ccc([N+](=O)[O-])cc2)c2ccccc21`, the inhibition was 3.13%.
For `CCOC(=O)c1ccccc1Nc1cn(C(C)=O)c2ccccc12`, the inhibition was 3.14%.
`CC(=O)n1cc(-c2ccncc2)c2ccccc21` showed an inhibition of 8.31%.
